# Measurements reported in the supplement of paper PMC6555819.
# System: VDR:RXRa (NR concentration 270 nM, RXRa partner concentration 90 nM)
# Experiment: PBM binding z-score (relative to random genomic background probes); higher = stronger binding; sequences stand for … in GC…GCGATTGACAGCGTAGAATGAAGG
# Method: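 Protein-binding microarray (Agilent 4x180K custom design, double-stranded 60-nt probes: 5' GC cap, 34-nt variable region, 24-nt constant primer region; full probe sequence given). Purified or IVT nuclear receptor:RXRα heterodimers (3:1 NR:RXRα, mostly 270:90 nM) or homodimers were incubated for 1 h in PBS with 2% milk and no ligand, then detected with Alexa488 antibodies. Fluorescence from o1-orientation probes (~5 replicates averaged) was converted to z-scores against 500 random hg19 background probes. Variable regions are seed direct-repeat (DR0–DR5) sites, all their single-nucleotide variants and half-site ablations.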
row,Sequence,PBM binding z-score
1,CCTGCTAGGTCAATGGTCAGCTAGAGCAGCTCGC,0.675
2,GCTATTAGTTGAAAGGGCAACAGAATGATTCTCG,0.688
3,ACAGACAGGTGATGAAGGTAACCCAGGCTATCAT,-0.00497
4,TGAATGAGGTTACAGATCAGGGAACGTGGCGTCG,0.932
5,TTAGACAGGTGAAGGTAACTCAGGTACGCAGTCG,0.618
6,TCGAGTAGGTTAGTCGGTGCATTCAGCCAACATA,3.31
7,CGTCAAAGTTCAAGGTAACGTATCAGAAAGCAGC,3.97
8,CCTAGTTGGTCAAGGTGACACACGCTATAGGTAC,0.694
9,TCTAGCAGGCCAGAGGGTCACTGAAGAGGTACGG,1.52
10,CTCGAACGGTCGTGCTCAGGTGAGTATACCAAAC,-0.344
11,ATATGTAGGTTAAGGTTCATTCAGGTTGGTTCGC,5.06
12,CATACAAGGTCAGCTAGGCCAGAGTAGGGACGGC,3.81
13,TAGCCTAGGTCATTCAAGGGCCAGTATAGAAAGC,2.89
14,ATCTCTAGGTAAGACTCAGTTCAGTTAAGAACGC,1.12
15,GATACAGGATCAAGGCCAGAGTACGCGTATTGAT,-0.308
16,CAAACTACGTCAAGGTCAAAGTCGGTTTGTGCCA,4.45
17,ACTCGGAGGACACAGGTCAGAGCTACGCCAGTGA,0.834
18,GCTACTTGGTCAGTAAAAGGTCACACACCGGTCG,4.16
19,ATCGAAAGGTCGTGAGGTGAATATACAGAAAGGC,3.88
20,CCGACTGGGGCAGAAAGGTTATCATACCATCCGG,0.932

row,Sequence,PBM binding z-score
1,GCTGCTAGGTCAGGTTGGACAGCTAACGGGTACG,0.304
2,CGTCCAGGGTCAAGGTCAGTGAAAGAGACTCGAA,4.79
3,GATACAGGGTCAGGGCCAGAGTACGCGTATTGAT,3.14
4,CCTACTGGGACATTCAGAGGTCATTGATCATATG,4.18
5,TAGCCTAGGTCATGGGCTAGTATACCACGCGAAC,1.72
6,CGAACTAGGTCAGAACAGGCCAGTGAAGGATGAT,0.281
7,CAAACTTGGTCAAAGGTCAAAGTCGAGCCAACCA,5.59
8,CCTCGGAGGATAACAGGAGGTCAGAGCTGCCAGA,1.5
9,CCGACTGGGGCAAGGTTTCCATAACGCACAGCCA,-0.502
10,CTCGAAAGGTCGGTTGAGGGGAGTATACGGATAA,1.24
11,CCTCGCAGGCCAGGGTCACTCAAGCATTTCGCTT,2.41
12,CCGACTGGGGCAAGGTTACCATCACGCACAGCCA,-0.00962
13,ACTTACCGGTCAACGAGGTTATAGCACGCGTATA,6.19
14,ACAATTAGTTGACTTAGGGCAACCGATACGACGC,0.376
15,TCATACAGGTAAACAGGTGAAAGTCCGTAAGTTA,1.2
16,GGACCGAGGGCAAGTTGATAGCAGAGTTTGATGG,0.844
17,ATCTCTAGCTAAGACTCAGTTCAGTGAAGAACGC,0.552
18,CCTTACGGGTCAAGGGTATAGCACGGGTGGTACG,3.22
19,ACTATTAGTTGACTTAGGGCAAACGATACGACGC,0.55
20,TTACCAAGGTGAGCTGAGGTCTTTGATCCAACTC,0.497
